Assay results: PubChem BioAssay
Values joined by “and” are separate entries in the source; they are usually repeats but may differ in a detail not shown here. Equal entries are not always repeated. Results filed as inconclusive are left out. Active and inactive are the calls of the source.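 How the source made its calls, unless noted: active means aptamer binding inhibition above 30%, about 3 SD of noise from non-fluorescent compounds; inactive means inhibition at or below 30%.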

Key:
[1] = rapamycin-like changes in RPL19A-GFP expression – cell-based, S. cerevisiae, multiplex flow cytometry, primary screen (AID 1862; in the data active means percent of DMSO control GFP below about 86%;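 further: lower values mimic rapamycin by blocking the RPL19A rise seen in DMSO cells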); conditions: S. cerevisiae RPL19A-GFP strain, flow cytometry fluorescence, 3 h; at 10 µM; stronger effect = lower value
[2] = TOR pathway GLN3 branch reporter MEP2-GFP changes – S. cerevisiae, multiplex flow cytometry, primary screen (AID 1867;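 active means GFP response, as percent of the DMSO control, above the screen-wide mean plus 3 SD, about 139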;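 further: median GFP channel fluorescence of barcode-gated MEP2-GFP cells measured by flow cytometry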); conditions: S. cerevisiae MEP2-GFP strain, 3 h, at 10 µM, stronger effect = higher value, 100% means same as DMSO wells
[3] = TOR pathway RTG branch CIT2 reporter changes – S. cerevisiae, GFP fusion, multiplex flow cytometry, primary screen (AID 1870;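 active means percent response above a set limit, the screen-wide mean plus 3 SD, cut at about 130% in these data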;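 further: barcoded CIT2-GFP strain pooled with four other GFP strains with rapamycin as positive control; median GFP fluorescence per well over plate mean of DMSO wells so 100% = DMSO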); conditions: S. cerevisiae CIT2-GFP expression, 3 h, at 10 µM, stronger effect = higher value
[4] = TOR pathway LAP4-GFP level changes – S. cerevisiae, multiplex flow cytometry, primary screen (AID 1873;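 active means GFP signal, as percent of the solvent control, above the screen mean plus 3 SD, about 149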); conditions: S. cerevisiae LAP4-GFP expression, 3 h, at 10 µM, stronger effect = higher value
[5] = yeast AGP1-GFP level changes, GLN3 branch – cell-based, multiplex flow cytometry, S. cerevisiae, primary screen (AID 1887;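 active means GFP signal above the screen-wide mean plus 3 SD, that is over about 124.5% of the solvent control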;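 further: AGP1-GFP fusion strain of S. cerevisiae within a five-strain barcoded multiplex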); conditions: 3 h, at 10 µM, stronger effect = higher value
[6] = reduced mouse 2C T cell binding to pMHC/ICAM-1 vesicles – MLPCN validation set, flow cytometry, LFA-1/ICAM-1 modulator project, pilot screen (AID 2523;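 active means response below a set limit, under 55% cells CD8-positive and vesicle-bound, and CD8 cells' 90th-percentile brightness under 279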;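 on vesicle binding response: mean PE anti-B7-1 fluorescence of CD8+ cells relative to row control; 100% = QL9-loaded vesicles with DMSO vehicle in the same plate row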); conditions: 2C mouse CD8+ T cells, at 7 µM, stronger effect = lower value; double positive events: measured here: CD8+/vesicle+ event percentage
[7] = biological target: Integrin beta-1 (Homo sapiens) + Integrin alpha-4 (Homo sapiens) (UniProt P13612+P05556); assay: alpha4beta1 integrin LIBS antibody binding reduction – U937 cells, HUTS-21 mAb, flow cytometry, validation set, VLA-4 allosteric modulator project, pilot screen (AID 2674;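 active means inhibition above 50%, about 3 SD of the validation set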;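 further: antibody binding induced by the VLA-4 ligand LDV present at three times its Kd; 0% = LDV ligand with antibody and no compound and 100% = antibody without LDV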); conditions: HUTS-21 LIBS mAb binding, at 6.7 µM, stronger effect = higher value, binding induced by LDV ligand
[8] = calorie-restriction mimetic ROS inhibitors, yeast – validation compound set, pilot screen (AID 2706;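 active means superoxide response below 65% of plate, a cut near 3 SD across the whole screen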;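 further: yeast exposed to compound for one week at 30 degrees C before staining; 100% = mean of all compound wells on the same plate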); conditions: S. cerevisiae aging, superoxide DHE fluorescence; at 10 µM; stronger effect = lower value
[9] = biological target: Beta-adrenergic receptor kinase 1 (Homo sapiens) (UniProt P25098); assay: GRK2 binders displacing RNA aptamer, biochemical, validation, human GRK2, bead flow cytometry (AID 488806); conditions: bead-bound GRK2, FAM-aptamer displacement, at 10 µM, stronger effect = higher value
[10] = biological target: Beta-2 adrenergic receptor (Homo sapiens) (UniProt P07550); assay: agonist-induced loss of surface beta2AR – cell-based, FAP fluorogen, flow cytometry, validation set, pilot screen (AID 504459;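 active means percent response above 42, roughly 3 SD of non-fluorescent test compounds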;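 further: agonist-driven loss of surface beta2AR via internalization measured by FAP dye flow cytometry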); conditions: Am2.2-beta2AR cells, at 10 µM, stronger effect = higher value
[11] = biological target: AP-2 complex subunit beta (Homo sapiens) (UniProt P63010); assay: beta-arrestin/AP2 interaction blockers – biochemical, validation set, GST-AP2 beads, flow cytometry, pilot screen (AID 504541;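 active means inhibition above 54%, about 3 SD of non-fluorescent compounds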;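 further: AP2 carries R879A mutation and is captured from E. coli lysate; bead-bound FITC arrestin peptide fluorescence measuring arrestin peptide binding to AP2; 0% = DMSO wells and 100% = excess unlabeled arrestin peptide control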); conditions: FITC arrestin peptide, at 10 µM, stronger effect = higher value, AP2 beta2 appendage fragment, R879A mutant
[12] = cytosolic pH regulators acting via V-ATPase – S. cerevisiae, pHLuorin, HTS validation (AID 504600; in the data active means response above about 15%;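 further: plate controls were DMSO for no effect and reference compound for full effect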); conditions: V-ATPase proton transport, at 10 µM, stronger effect = higher value
[13] = system: anti-desmoglein-3 scFv antibody binding to human DSG3; assay: blockers of pathogenic pemphigus antibody–desmoglein-3 binding – biochemical, validation compound set, bead-based, flow cytometry, pilot screen (AID 588368;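 active means binding below the plate cutoff, the plate median minus 3 SD, with a reading above zero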;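 further: signal is the median channel fluorescence of bead-bound GFP antibody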); conditions: Protein G beads, DSG3-Fc, scFv-GFP binding, at 10 µM, stronger effect = lower value
[14] = Nile Red efflux blockade in pump-expressing yeast – validation compound set, multiplex, phenotypic, pilot screen (AID 588506;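 active means efflux inhibition above 0.42, the validation set average plus 4 SD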;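 further: Nile Red retained in cells so higher fluorescence means more efflux inhibition; 0 = negative control wells and 1 = enniatin B 25 µM full block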); conditions: S. cerevisiae pump-expressing triplex, Nile Red efflux flow cytometry; at 10 µM; stronger effect = higher value; the pumps come from Candida albicans
[15] = biological target: ATP-binding cassette sub-family B member 6 (Homo sapiens) (UniProt Q9NP58); assay: blockers of ABCB6-driven porphyrin uptake – K562-ABCB6 cells, flow cytometry, validation set, pilot screen (AID 588550;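 active means inhibition above the screen-wide mean plus 3 SD, about 51%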;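 further: 0% = DMSO wells and 100% = benzethonium chloride 70 µM positive control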); conditions: K562-ABCB6 porphyrin accumulation, 1 h, at 10 µM, stronger effect = higher value
[16] = AML differentiation inducers, ER-HoxA9 marrow cells – cell-based, GFP/MAC1 double positive, flow cytometry, validation set, primary screen (AID 588685;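 active means differentiation response of at least 50%, scaled between solvent and reference control, from cells with both markers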;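 further: compound exposure lasts four days before antibody staining and flow analysis; 0% = DMSO wells and 100% = 5 µM fulvestrant positive control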); conditions: stronger effect = higher value, normalized: vehicle 0, fulvestrant 100

Integrin beta-1 (Homo sapiens) + Integrin alpha-4 (Homo sapiens), sequence (P05556 whole entry, looked up): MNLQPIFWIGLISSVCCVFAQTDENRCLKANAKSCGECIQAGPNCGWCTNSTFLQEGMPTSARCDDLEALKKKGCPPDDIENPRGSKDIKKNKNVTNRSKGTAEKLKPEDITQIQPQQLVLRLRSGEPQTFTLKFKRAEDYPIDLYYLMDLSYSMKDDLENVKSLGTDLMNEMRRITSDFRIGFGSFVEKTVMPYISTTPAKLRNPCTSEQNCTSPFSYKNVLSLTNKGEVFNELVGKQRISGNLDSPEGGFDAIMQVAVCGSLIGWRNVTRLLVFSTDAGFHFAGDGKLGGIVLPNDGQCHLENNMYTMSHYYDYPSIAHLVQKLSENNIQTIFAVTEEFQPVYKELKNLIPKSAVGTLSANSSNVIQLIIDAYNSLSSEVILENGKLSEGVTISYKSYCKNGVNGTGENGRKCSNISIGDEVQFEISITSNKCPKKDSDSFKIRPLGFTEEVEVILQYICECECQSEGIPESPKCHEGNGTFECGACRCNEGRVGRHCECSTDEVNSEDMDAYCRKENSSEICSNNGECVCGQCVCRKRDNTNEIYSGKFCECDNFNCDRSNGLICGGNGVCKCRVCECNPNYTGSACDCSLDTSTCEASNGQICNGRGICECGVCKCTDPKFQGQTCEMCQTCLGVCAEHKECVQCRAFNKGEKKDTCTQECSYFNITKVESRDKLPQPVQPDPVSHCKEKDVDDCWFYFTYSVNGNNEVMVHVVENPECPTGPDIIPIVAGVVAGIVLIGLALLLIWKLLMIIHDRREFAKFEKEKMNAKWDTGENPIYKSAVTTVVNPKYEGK
Integrin beta-1 (Homo sapiens) + Integrin alpha-4 (Homo sapiens), sequence (P13612 whole entry, looked up): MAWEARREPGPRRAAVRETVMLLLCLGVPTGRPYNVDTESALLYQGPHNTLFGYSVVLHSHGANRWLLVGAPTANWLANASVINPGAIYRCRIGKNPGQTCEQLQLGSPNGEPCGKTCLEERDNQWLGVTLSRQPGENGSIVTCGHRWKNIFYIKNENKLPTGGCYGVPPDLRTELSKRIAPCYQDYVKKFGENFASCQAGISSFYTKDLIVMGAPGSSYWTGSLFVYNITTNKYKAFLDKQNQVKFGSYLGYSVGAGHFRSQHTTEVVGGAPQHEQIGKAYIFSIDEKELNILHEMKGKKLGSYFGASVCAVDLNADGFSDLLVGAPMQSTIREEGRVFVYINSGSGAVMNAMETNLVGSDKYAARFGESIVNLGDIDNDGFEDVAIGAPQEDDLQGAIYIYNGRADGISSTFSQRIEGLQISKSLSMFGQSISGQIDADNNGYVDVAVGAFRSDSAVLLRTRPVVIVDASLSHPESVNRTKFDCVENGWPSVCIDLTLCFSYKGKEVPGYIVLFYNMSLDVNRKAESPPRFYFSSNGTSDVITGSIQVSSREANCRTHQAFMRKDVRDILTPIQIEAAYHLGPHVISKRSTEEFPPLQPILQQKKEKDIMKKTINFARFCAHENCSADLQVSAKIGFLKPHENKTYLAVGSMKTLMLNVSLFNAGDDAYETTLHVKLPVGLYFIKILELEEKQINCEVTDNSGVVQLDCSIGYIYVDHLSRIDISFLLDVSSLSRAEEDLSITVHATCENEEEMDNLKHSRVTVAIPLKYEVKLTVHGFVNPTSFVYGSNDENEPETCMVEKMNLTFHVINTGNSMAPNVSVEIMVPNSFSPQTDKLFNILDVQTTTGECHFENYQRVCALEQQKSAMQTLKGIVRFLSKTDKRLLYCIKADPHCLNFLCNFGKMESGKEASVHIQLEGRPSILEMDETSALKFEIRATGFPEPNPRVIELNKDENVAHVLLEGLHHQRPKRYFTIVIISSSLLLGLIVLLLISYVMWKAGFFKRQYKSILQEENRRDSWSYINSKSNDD
ATP-binding cassette sub-family B member 6 (Homo sapiens), sequence (Q9NP58 whole entry, looked up): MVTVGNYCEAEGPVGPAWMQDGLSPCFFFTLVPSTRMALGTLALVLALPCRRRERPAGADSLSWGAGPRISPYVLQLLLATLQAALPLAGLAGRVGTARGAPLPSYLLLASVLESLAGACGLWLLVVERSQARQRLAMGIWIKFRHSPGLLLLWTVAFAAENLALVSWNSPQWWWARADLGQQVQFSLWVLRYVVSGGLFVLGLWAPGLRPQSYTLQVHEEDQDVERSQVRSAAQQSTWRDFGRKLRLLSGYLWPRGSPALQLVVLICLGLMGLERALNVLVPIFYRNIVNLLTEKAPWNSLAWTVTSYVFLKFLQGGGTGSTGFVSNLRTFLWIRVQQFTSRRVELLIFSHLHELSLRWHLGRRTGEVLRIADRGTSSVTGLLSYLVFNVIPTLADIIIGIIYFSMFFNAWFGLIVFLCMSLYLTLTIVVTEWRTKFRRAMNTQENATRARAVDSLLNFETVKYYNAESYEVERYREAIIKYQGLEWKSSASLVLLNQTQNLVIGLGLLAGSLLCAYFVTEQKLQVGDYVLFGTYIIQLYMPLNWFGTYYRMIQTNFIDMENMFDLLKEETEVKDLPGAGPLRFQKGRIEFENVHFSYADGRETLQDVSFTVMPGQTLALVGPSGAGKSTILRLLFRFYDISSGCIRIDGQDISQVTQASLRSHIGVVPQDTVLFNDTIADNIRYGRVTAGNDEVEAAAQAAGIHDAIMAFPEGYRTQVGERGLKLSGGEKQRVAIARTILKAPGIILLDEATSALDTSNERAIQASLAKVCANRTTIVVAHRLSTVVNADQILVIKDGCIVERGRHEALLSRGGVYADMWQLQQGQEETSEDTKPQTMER
Beta-2 adrenergic receptor (Homo sapiens), sequence (P07550 whole entry, looked up): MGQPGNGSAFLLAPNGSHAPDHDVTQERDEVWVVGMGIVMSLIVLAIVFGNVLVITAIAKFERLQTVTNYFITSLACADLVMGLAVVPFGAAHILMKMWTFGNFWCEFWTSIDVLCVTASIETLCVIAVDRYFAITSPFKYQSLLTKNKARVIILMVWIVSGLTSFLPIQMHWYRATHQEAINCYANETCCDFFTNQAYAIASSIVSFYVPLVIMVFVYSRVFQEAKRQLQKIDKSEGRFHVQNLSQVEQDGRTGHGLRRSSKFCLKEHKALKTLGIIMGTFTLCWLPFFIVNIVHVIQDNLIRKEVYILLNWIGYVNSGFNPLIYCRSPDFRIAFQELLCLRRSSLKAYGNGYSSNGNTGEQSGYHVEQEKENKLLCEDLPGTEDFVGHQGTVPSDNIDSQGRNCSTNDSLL
AP-2 complex subunit beta (Homo sapiens), sequence (P63010 whole entry, looked up, the tested form may be a part, one chain of several): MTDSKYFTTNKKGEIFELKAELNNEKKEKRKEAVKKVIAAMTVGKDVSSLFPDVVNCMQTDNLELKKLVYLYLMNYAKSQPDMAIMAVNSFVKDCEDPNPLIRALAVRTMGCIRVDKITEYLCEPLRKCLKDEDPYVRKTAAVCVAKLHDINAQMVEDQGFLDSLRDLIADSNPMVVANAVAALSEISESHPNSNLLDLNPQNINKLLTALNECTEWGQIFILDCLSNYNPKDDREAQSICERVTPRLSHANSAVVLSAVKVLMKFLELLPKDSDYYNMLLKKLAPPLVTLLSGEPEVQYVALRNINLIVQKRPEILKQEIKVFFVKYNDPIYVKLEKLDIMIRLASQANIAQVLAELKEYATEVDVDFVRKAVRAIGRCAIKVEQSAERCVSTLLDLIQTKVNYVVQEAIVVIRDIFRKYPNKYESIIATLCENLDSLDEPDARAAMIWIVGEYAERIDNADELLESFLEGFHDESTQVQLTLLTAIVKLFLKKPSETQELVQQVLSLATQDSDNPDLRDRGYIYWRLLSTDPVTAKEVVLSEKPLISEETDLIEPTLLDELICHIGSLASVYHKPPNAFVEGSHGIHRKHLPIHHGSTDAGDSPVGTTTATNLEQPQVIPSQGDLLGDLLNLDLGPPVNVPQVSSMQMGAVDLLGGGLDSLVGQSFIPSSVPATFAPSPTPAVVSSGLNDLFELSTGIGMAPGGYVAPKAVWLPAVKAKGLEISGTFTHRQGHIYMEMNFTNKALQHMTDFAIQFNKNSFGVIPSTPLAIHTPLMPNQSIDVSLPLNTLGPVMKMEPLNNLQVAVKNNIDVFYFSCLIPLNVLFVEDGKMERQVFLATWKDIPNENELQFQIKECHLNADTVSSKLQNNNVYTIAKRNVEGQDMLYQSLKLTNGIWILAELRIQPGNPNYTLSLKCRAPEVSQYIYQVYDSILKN
Beta-adrenergic receptor kinase 1 (Homo sapiens), sequence (P25098 whole entry, looked up): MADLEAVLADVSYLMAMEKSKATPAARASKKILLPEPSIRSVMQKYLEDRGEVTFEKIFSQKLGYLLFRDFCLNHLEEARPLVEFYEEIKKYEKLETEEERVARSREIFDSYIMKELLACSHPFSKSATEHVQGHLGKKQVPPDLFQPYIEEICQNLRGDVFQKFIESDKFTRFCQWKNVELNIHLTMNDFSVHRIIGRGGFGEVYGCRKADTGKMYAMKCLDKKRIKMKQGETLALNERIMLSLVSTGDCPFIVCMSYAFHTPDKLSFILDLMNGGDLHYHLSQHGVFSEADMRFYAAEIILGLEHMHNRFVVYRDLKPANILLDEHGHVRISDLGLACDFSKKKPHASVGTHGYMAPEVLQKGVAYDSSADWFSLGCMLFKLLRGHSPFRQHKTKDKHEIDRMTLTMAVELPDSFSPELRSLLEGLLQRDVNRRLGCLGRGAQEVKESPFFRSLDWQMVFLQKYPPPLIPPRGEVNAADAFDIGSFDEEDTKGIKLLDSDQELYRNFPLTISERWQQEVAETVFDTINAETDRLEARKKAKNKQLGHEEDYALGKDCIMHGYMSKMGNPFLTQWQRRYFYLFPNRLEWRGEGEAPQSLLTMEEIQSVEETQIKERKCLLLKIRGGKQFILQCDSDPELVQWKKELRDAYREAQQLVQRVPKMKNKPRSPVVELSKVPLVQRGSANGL

COc1cccc(CC2CC(=O)N(c3ccc4c(C)cc(=O)oc4c3)C2=O)c1 (stereo not drawn)
61%: double positive events [6]
inactive: percent of DMSO control GFP [1] 99.5% | GFP response vs DMSO [2] 106% | percent response of DMSO control [3] 87.2% | GFP response vs DMSO [4] 132% | GFP response, % of DMSO [5] 97.1% | vesicle binding response [6] 238% | inhibition [7] -0.43% | superoxide response (% of plate) [8] 93.9% | aptamer binding inhibition [9] 2% | response [10] 5.39% | inhibition [11] -2.24% | response [12] 8.95% | binding (% of control) [13] 98.9% | efflux inhibition (fraction of control) [14] -0.06 | inhibition [15] 4% | differentiation response [16] 39.2%

NCCc1cnc[nH]1
55.6% and 61.9%: double positive events [6]
active: response [12] 25.1% and 47.3%
inactive: percent of DMSO control GFP [1] 89.8% and 102% | GFP response vs DMSO [2] 129% and 104% | percent response of DMSO control [3] 101% and 102% | GFP response vs DMSO [4] 78.7% and 113% | GFP response, % of DMSO [5] 84.5% and 117% | vesicle binding response [6] 192% and 166% | inhibition [7] -33.3% and -35.2% | superoxide response (% of plate) [8] 105% and 109% | aptamer binding inhibition [9] 3% and 0% | response [10] -15.1% and -30.5% | inhibition [11] -4.51% and -1.77% | binding (% of control) [13] 105% and 106% | efflux inhibition (fraction of control) [14] 0.09 and 0.04 | inhibition [15] 5% and -3% | differentiation response [16] -5.73% and -4.99%

Cc1nc2ccccn2c(=O)c1CCN1CCC(C(=O)c2ccc(F)cc2)CC1
56.6%: double positive events [6]
inactive: percent of DMSO control GFP [1] 103% | GFP response vs DMSO [2] 105% | percent response of DMSO control [3] 104% | GFP response vs DMSO [4] 101% | GFP response, % of DMSO [5] 104% | vesicle binding response [6] 166% | inhibition [7] -26.6% | superoxide response (% of plate) [8] 95.8% | aptamer binding inhibition [9] 0% | response [10] -22.4% | inhibition [11] 51.2% | response [12] -1.11% | binding (% of control) [13] 106% | efflux inhibition (fraction of control) [14] -0.025 | inhibition [15] 2% | differentiation response [16] -10.4%

Cc1ccc2c(ccc(=S)n2C)c1
54.1%: double positive events [6]
inactive: percent of DMSO control GFP [1] 103% | GFP response vs DMSO [2] 97.2% | percent response of DMSO control [3] 115% | GFP response vs DMSO [4] 93.3% | GFP response, % of DMSO [5] 102% | inhibition [7] 7.85% | superoxide response (% of plate) [8] 87.8% | aptamer binding inhibition [9] 4% | response [10] -14% | inhibition [11] -3.91% | response [12] 0.7% | binding (% of control) [13] 97.7% | efflux inhibition (fraction of control) [14] -0.01 | inhibition [15] 19% | differentiation response [16] 1.22%
active: vesicle binding response [6] 44.4%

CCCCOC(=O)c1ccc(N)cc1
inactive: percent of DMSO control GFP [1] 101% | GFP response vs DMSO [2] 104% | percent response of DMSO control [3] 110% | GFP response vs DMSO [4] 93.7% | GFP response, % of DMSO [5] 105% | vesicle binding response [6] 183% | inhibition [7] -15.8% | superoxide response (% of plate) [8] 91.1% | aptamer binding inhibition [9] -3% | response [10] -7.71% | inhibition [11] 53.1% | response [12] -4.52% | binding (% of control) [13] 99.4% | efflux inhibition (fraction of control) [14] -0.03 | inhibition [15] -2% | differentiation response [16] -7.5%
59.9%: double positive events [6]

COc1ccc(C(=O)NCCC2=CCCCC2)cc1[N+](=O)[O-]
inactive: percent of DMSO control GFP [1] 107% | GFP response vs DMSO [2] 104% | percent response of DMSO control [3] 106% | GFP response vs DMSO [4] 114% | GFP response, % of DMSO [5] 106% | vesicle binding response [6] 194% | inhibition [7] 12.3% | superoxide response (% of plate) [8] 99.5% | aptamer binding inhibition [9] 1% | response [10] -5.02% | inhibition [11] 15.5% | response [12] -2.15% | binding (% of control) [13] 97.5% | inhibition [15] 5% | differentiation response [16] -3.11%
active: efflux inhibition (fraction of control) [14] 1.08
62.5%: double positive events [6]

Cc1ccc(NC(=O)CSc2nc(O)c(Cc3ccccc3)c(=O)n2-c2ccccc2)cc1
65%: double positive events [6]
inactive: percent of DMSO control GFP [1] 103% | GFP response vs DMSO [2] 105% | percent response of DMSO control [3] 94.2% | GFP response vs DMSO [4] 99.3% | GFP response, % of DMSO [5] 102% | vesicle binding response [6] 210% | inhibition [7] -6.68% | superoxide response (% of plate) [8] 95.4% | aptamer binding inhibition [9] 3% | response [10] 3.5% | inhibition [11] 16.9% | response [12] -1.44% | binding (% of control) [13] 97.7% | efflux inhibition (fraction of control) [14] -0.17 | inhibition [15] 9% | differentiation response [16] 1.22%

CCN1CCN(C(=S)c2ccc(OC)cc2)CC1
inactive: percent of DMSO control GFP [1] 101% | GFP response vs DMSO [2] 99.6% | percent response of DMSO control [3] 109% | GFP response vs DMSO [4] 76% | GFP response, % of DMSO [5] 92.6% | vesicle binding response [6] 183% | inhibition [7] -4.52% | superoxide response (% of plate) [8] 106% | aptamer binding inhibition [9] 2% | response [10] 11.6% | inhibition [11] -10.4% | binding (% of control) [13] 101% | efflux inhibition (fraction of control) [14] -0.21 | inhibition [15] 9% | differentiation response [16] -20%
62.5%: double positive events [6]
active: response [12] 19.2%

CC(C)(C)C(=O)N1CCCC1C(=O)O (stereo not drawn)
65.6%: double positive events [6]
inactive: percent of DMSO control GFP [1] 104% | GFP response vs DMSO [2] 96.6% | percent response of DMSO control [3] 99% | GFP response vs DMSO [4] 99.5% | GFP response, % of DMSO [5] 106% | vesicle binding response [6] 141% | inhibition [7] 4.84% | superoxide response (% of plate) [8] 95.6% | aptamer binding inhibition [9] 11% | response [10] -4.87% | inhibition [11] -2.34% | response [12] -11% | binding (% of control) [13] 103% | efflux inhibition (fraction of control) [14] -0.04 | inhibition [15] 2% | differentiation response [16] 11.8%
